Screens (PubChem BioAssay)
Shown are actives, neighbours in structure and some others; about 18% of the full set was active somewhere.
CtBP-E1A blk: qHTS Assay for Inhibitors of the CtBP/E1A Interaction. AlphaScreen GST-E1A/His-CtBP binding, 1536-well; hits give low values. activity change, % (test concentration not listed). hit rate 0.49% among 340,000. CtBP / adenovirus E1A interaction (AlphaScreen). AID 651724, 2012; in the data active means activity change below about -65%; inconclusive means mostly about -30% to -63%
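AlphaScreen with 125 nM GST-E1A and 125 nM His-CtBP (5X stocks) in Tris pH 8.0, 300 mM NaCl, BSA, Tween 20, TCEP. Compounds preincubated 2 h at 37 deg C, then glutathione donor/nickel acceptor beads added for 1 h at 37 deg C in dark.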
TDP1 block: qHTS Assay for Inhibitors of Tyrosyl-DNA Phosphodiesterase (TDP1); Tyrosyl-DNA phosphodiesterase 1 (Homo sapiens), Q9NUW8; Potency, µM (doses to about 130 µM), actives largely listed as inhibitors; recombinant TDP1, AlphaScreen DNA substrate cleavage; hit rate 0.28% among 350,000; further: nearly all actives have a fitted effect of over 40% in size
Target sequence (Q9NUW8 whole entry, looked up): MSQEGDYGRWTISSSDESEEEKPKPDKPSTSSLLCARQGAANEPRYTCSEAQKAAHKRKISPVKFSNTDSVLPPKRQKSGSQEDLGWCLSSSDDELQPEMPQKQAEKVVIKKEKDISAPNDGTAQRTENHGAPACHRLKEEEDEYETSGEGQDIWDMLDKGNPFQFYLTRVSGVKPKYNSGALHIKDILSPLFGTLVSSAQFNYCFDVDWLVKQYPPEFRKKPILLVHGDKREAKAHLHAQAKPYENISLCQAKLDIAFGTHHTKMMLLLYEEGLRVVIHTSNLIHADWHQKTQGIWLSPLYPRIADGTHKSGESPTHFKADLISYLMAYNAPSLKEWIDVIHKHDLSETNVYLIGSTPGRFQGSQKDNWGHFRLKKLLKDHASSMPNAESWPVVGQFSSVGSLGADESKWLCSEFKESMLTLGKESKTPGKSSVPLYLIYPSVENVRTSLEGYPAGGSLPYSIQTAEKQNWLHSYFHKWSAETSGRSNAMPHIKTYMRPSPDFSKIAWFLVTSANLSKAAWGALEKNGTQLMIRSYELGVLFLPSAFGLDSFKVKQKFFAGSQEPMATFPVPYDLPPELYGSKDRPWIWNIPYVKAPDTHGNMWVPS
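AlphaScreen read-out: signal falls as enzyme removes the 3' tyrosine-FITC from a 5'-biotinylated DNA oligo (15 nM, 5 min, RT). Enzyme was E. coli-made recombinant Tdp1 at 1 nM, exposed to compound for 15 min beforehand; beads 10 ug/ml, 10 min.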
Six1-Eya2 inh: qHTS Assay for Inhibitors of the Six1/Eya2 Interaction | activity change, % (test concentration not listed) | Homeobox protein SIX1 (Homo sapiens) + Protein phosphatase EYA2 (Homo sapiens), … | AlphaScreen GST-Six1/His-Eya2 binding, biochemical; hits give low values | hit rate 0.56% among 360,000; in the data active means activity change below about -65%; inconclusive means mostly about -30% to -63%
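AlphaScreen luminescence read after one hour at 37 °C in darkness. Pin-transferred compounds met GST-Six1 and His-Eya2 protein (5X stock 250 nM/500 nM) plus glutathione donor and Ni-chelate acceptor beads (5X, 50 ug/mL).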
TDP1 cell CPT: qHTS for Inhibitors of human tyrosyl-DNA phosphodiesterase 1 (TDP1): qHTS in cells in presence of CPT | chicken DT40 Tdp1-/-;hTDP1 cells + 20 nM CPT, ATP luminescence, 48 h | Potency, µM (top dose mostly 46.2 µM), usual class: inhibitors | hit rate 12% among 420,000 | AID 686979, 2013; further: nearly all actives have a fitted effect of over 55% in size
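Chicken DT40 Tdp1-/- cells complemented with human TDP1, 400 cells/well, exposed to compounds plus 20 nM camptothecin for at least 48 h at 37 C; viability read as ATP content by CellTiter-Glo luminescence.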
TDP1 cell noCPT: qHTS for Inhibitors of human tyrosyl-DNA phosphodiesterase 1 (TDP1): qHTS in cells in absence of CPT. hit rate 15% among 420,000. DT40 Tdp1-/- hTDP1 cells, no CPT, ATP luminescence, 48 h. Potency, µM (titrated, usually from 46.2 µM), hits mostly inhibitors. AID 686978, 2013; further: nearly all actives have a fitted effect of over 55% in size
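No-CPT arm: Tdp1-/-;hTDP1 DT40 cells (400/well) plus compounds, incubated ≥48 hr at 37 °C. Readout CellTiter-Glo luminescence.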
IL-1B inflam inh: qHTS for Inhibitors of Inflammasome Signaling: IL-1-beta AlphaLISA Primary Screen; THP-1 LPS/ATP IL-1B secretion, AlphaLISA, 16 h; hits give low values; activity change, % at 57.5 µM; hit rate 4.7% among 360,000; in the data active means activity change below about -50%; inconclusive means mostly about -30% to -49%
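Secreted IL-1B measured by AlphaLISA bead assay after 16 h compound exposure of THP-1 cells; compounds (final up to 57.5 uM) added 1 h before LPS (250 ng/mL) and ATP (1.25 mM) stimulation; lower signal means less secretion.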
Each line names hits and unclear results; the compound was inactive in the other large screens; ! = a repeat was not active. Unless noted, the call rests on the fitted dose curve; in most records, active means well fitted curve in the direction sought with a large enough effect; inconclusive means small, poorly fitted or top-dose-only effect, or another doubt; inactive means no such curve, though single readings can be large; an effect the other way counts as inactive or inconclusive.

O=C(NCc1ccccc1Cl)C1CCCN(S(=O)(=O)c2cccc3nsnc23)C1 (configuration not stated)	TDP1 cell CPT inconclusive, TDP1 cell noCPT inconclusive
Cc1c(C(=O)NCc2cccc([N+](=O)[O-])c2)sc(=O)n1Cc1cccc(F)c1	TDP1 cell CPT inconclusive, IL-1B inflam inh inconclusive (no result: TDP1 block)
CNc1ncc(C(=O)c2ccc(Br)cc2)s1	TDP1 cell CPT inconclusive, TDP1 cell noCPT inconclusive
CN(c1ccccc1)S(=O)(=O)c1cccc(C(=O)N2CCCCCC2)c1	TDP1 cell CPT 16µM, TDP1 cell noCPT 21µM
O=C1c2ccccc2C(=O)c2c1ncn2-c1ccccc1	TDP1 cell CPT 5.8µM, TDP1 cell noCPT 5.2µM
COCCCNCCOCCOc1ccc(C)cc1Br	TDP1 cell noCPT inconclusive
CC(C)(C)C(=O)/C(=C/c1ccncc1)n1cncn1	TDP1 cell CPT 3.26µM, TDP1 cell noCPT 1.64µM, IL-1B inflam inh -97.6
CC(CS(=O)(=O)c1ccc2c(c1)NC(=O)CS2)C(=O)NCc1ccccc1Cl (configuration not stated)	TDP1 block 8.9µM, Six1-Eya2 inh inconclusive, TDP1 cell CPT inconclusive
COCc1nnc(NC(=O)c2cccc(NC(=O)c3ccccc3)c2)s1	TDP1 cell CPT inconclusive, TDP1 cell noCPT 21µM
COc1ccccc1CC(=O)NCC(c1ccco1)N1CCCCC1 (configuration not stated)	none
CC(Sc1nc(N)cc(=O)[nH]1)C(=O)Nc1sc2c(c1C#N)CCCC2 (configuration not stated)	TDP1 cell CPT 2.3µM, TDP1 cell noCPT 2.3µM (no result: CtBP-E1A blk)
CC(/C=C/c1cccs1)=C\C(=O)O	none
COc1cc(OC)cc(C(=O)NCC(=O)OCC(=O)Nc2cc(S(C)(=O)=O)ccc2Cl)c1	none (no result: CtBP-E1A blk)
O=C(NC(NC(=S)Nc1ccccc1Cl)C(Cl)(Cl)Cl)c1cccc(Cl)c1 (configuration not stated)	TDP1 cell CPT 4.61µM, TDP1 cell noCPT 8.2µM, IL-1B inflam inh -87.4
Cc1cccc(-n2cnc(C(=O)NNC(=S)Nc3ccc(Cl)cc3)c2)n1	CtBP-E1A blk -88.4, Six1-Eya2 inh -90.5, TDP1 cell CPT 7.31µM, TDP1 cell noCPT 11.6µM
CCn1c(=O)cc(SCC(=O)N2CCN(c3ccccc3OC)CC2)c2ccccc21	TDP1 cell CPT 18.4µM, TDP1 cell noCPT inconclusive
CCc1ccccc1Nc1nn2c(=O)c3ccc(C(=O)NC4CCC(C)CC4)cc3nc2s1 (configuration not stated)	TDP1 cell CPT inconclusive, TDP1 cell noCPT 16.4µM (no result: CtBP-E1A blk, Six1-Eya2 inh, IL-1B inflam inh)
CCc1ccccc1NC(=O)CN1CCCN(Cc2cc(C)ccc2C)S1(=O)=O	TDP1 cell CPT 14.6µM, TDP1 cell noCPT 16.4µM (no result: CtBP-E1A blk, Six1-Eya2 inh, IL-1B inflam inh)
Cc1cc(-n2c(C)cc(C(=O)CSc3nncn3C)c2C)no1	TDP1 cell CPT inconclusive, TDP1 cell noCPT inconclusive
COC(=O)CN(c1cc(Cl)ccc1OC)S(=O)(=O)c1ccc(OC)c(OC)c1	TDP1 cell CPT inconclusive
COc1cc(N)c(Cl)cc1C(=O)OCC(=O)NC1CCCC1	none
Cc1ccc(-n2cc(C(=O)Oc3ccc(F)cc3)c3ccccc3c2=O)cc1	TDP1 cell CPT 16µM, TDP1 cell noCPT inconclusive (no result: CtBP-E1A blk, Six1-Eya2 inh, IL-1B inflam inh)
Cc1ccc(S(=O)(=O)c2cc3c(=O)n4ccccc4nc3n(CCCN3CCOCC3)c2=N)cc1C	TDP1 cell CPT inconclusive, IL-1B inflam inh -72
COc1ccc(-c2n[nH]c3c2CN(C(=O)c2ccccc2)CC3)cc1	TDP1 cell CPT inconclusive
Cc1onc(-c2ccccc2)c1C(=O)NC1CCC(C)CC1 (configuration not stated)	TDP1 cell CPT 13µM, TDP1 cell noCPT inconclusive
CC(=O)c1ccc(N2CCN(Cc3nc(Cc4ccccc4)no3)CC2)cc1	TDP1 cell CPT inconclusive, TDP1 cell noCPT 16µM (no result: CtBP-E1A blk)
Cc1ccc(Cn2c(Cc3ccccc3)nc3ccccc32)cc1	TDP1 cell CPT 18µM!, TDP1 cell noCPT 16µM
Cc1nc(-n2nc(C)c(Cc3ccc4c(c3)OCO4)c2C)sc1C(=O)Nc1ccc(Cl)cc1	none (no result: CtBP-E1A blk, Six1-Eya2 inh, IL-1B inflam inh)
Cc1ccc(CCNC(=O)c2ccc(CSCc3ccccc3Cl)o2)cc1	TDP1 cell CPT inconclusive, TDP1 cell noCPT inconclusive (no result: CtBP-E1A blk, Six1-Eya2 inh, IL-1B inflam inh)
CCN(CC(=O)O)S(=O)(=O)c1cc(Cl)ccc1Cl	none
O=C(O)C1CCN(c2ccccc2[N+](=O)[O-])CC1	TDP1 cell noCPT inconclusive
O=C1C2C3C=CC(c4ccccc4)(C2C(=O)N1c1cccc(Cl)c1)C1C(=O)N(c2cccc(Cl)c2)C(=O)C31 (configuration not stated)	TDP1 cell CPT 15µM, TDP1 cell noCPT 15µM
CN(c1ccccc1)S(=O)(=O)c1ccc(C(=O)N2CCCC2)cc1	none
CCOC(=O)c1ccc(NC(=O)c2c(NCc3cc(OC)ccc3OC)sc3c2CCC3)cc1	TDP1 cell CPT 16µM, TDP1 cell noCPT inconclusive (no result: CtBP-E1A blk, Six1-Eya2 inh, IL-1B inflam inh)
COc1ccc(NC(=S)NC(NC(=O)c2cccc(C)c2)C(Cl)(Cl)Cl)c([N+](=O)[O-])c1 (configuration not stated)	TDP1 cell CPT inconclusive, TDP1 cell noCPT inconclusive
Cn1cccc1/C=N/N1CCN(Cc2cccc3ccccc23)CC1	Six1-Eya2 inh inconclusive, TDP1 cell CPT inconclusive, TDP1 cell noCPT 13µM, IL-1B inflam inh inconclusive
Cc1c(C(=O)NCc2cccc([N+](=O)[O-])c2)sc(=O)n1Cc1ccc(F)cc1	TDP1 cell CPT 16µM, TDP1 cell noCPT inconclusive, IL-1B inflam inh inconclusive (no result: TDP1 block)
O=C(NCCc1ccccc1)C(=O)NCC1CCCN1S(=O)(=O)c1cccs1 (configuration not stated)	TDP1 cell CPT 23µM, TDP1 cell noCPT inconclusive
COCCNC(=O)CN1N=C(c2ccc(C)cc2)CCC1=O	none (no result: TDP1 block)
COc1cc(NC(=O)c2cn(C3CCCC3)c(=O)c3c2c2ccccc2n3C)cc(OC)c1OC	TDP1 cell CPT inconclusive, TDP1 cell noCPT 18µM (no result: CtBP-E1A blk, Six1-Eya2 inh, IL-1B inflam inh)
